# Source: PubChem (National Center for Advancing Translational Sciences (NCATS))
# Eya2 inh – qHTS Assay for Inhibitors of the Phosphatase Activity of Eya2 | AID 488837, 2010 | Protein phosphatase EYA2 (Homo sapiens), O00167 | recombinant Eya2, OMFP fluorescence dephosphorylation (OMFP is methylfluorescein phosphate) | 0.006% of 330,000 active | Potency, µM (highest dose often 76.9 µM), without a hit: at the top dose activity, negative = inhibition, most hits filed as inhibitors; further: potency means the concentration at half of the fitted maximal effect
#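 Eya2 protein (added as 0.2 uM solution) was preincubated with compound for 10 min at ambient temperature in 50 mM HEPES pH 7.5, 50 mM NaCl, 5 uM MgCl2, 0.05% BSA, 1 mM DTT. OMFP (added at 50 uM) then reacted 10 min; fluorescence read at 485/525 nm.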
# PI4K2A inh – qHTS for small molecular inhibitors of PI4K2A | Phosphatidylinositol 4-kinase type 2-alpha (Homo sapiens), Q9BTU6 | purified PI4K2A, ADP-Glo luminescence, 1 h; active compounds read low | activity change, negative = inhibition, % at 76.9 µM | 0.13% of 420,000 active; in the data active means activity change below about -50%; inconclusive means mostly about -30% to -49%;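 further: -100% = wells without enzyme as full effect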
# Target sequence (Q9BTU6 whole entry, looked up): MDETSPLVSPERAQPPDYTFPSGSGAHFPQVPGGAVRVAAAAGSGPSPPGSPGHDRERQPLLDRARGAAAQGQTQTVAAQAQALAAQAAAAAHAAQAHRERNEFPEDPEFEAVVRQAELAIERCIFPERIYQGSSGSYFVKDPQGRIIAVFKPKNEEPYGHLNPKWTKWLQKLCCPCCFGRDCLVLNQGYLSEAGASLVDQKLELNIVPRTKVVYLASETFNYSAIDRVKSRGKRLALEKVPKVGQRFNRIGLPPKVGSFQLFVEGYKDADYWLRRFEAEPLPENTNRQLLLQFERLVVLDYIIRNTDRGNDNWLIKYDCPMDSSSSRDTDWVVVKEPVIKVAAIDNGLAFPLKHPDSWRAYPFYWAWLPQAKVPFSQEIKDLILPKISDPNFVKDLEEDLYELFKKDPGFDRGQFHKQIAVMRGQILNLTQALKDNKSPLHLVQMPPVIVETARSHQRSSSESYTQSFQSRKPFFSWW
#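 ADP-Glo luminescence measured ADP generated by PI4K2A enzyme (4 ug/mL before mixing) with 1.2 mM PI substrate (pre-mix) and 300 microM ATP (pre-mix). Tris pH7.5 buffer with MgCl2, Triton X-100; 1 h reaction at ambient temperature.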
# Six1-Eya2 blk – qHTS Assay for Inhibitors of the Six1/Eya2 Interaction; 0.56% of 360,000 active; Homeobox protein SIX1 (Homo sapiens) + Protein phosphatase EYA2 (Homo sapiens), …; AlphaScreen GST-Six1/His-Eya2 binding, biochemical; active compounds read low; activity change, % (test concentration not listed); AID 651725, 2012; in the data active means activity change below about -65%; inconclusive means mostly about -30% to -63%
#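 AlphaScreen with GST-Six1 and His-Eya2 (5X mix: 250 nM and 500 nM), glutathione donor and nickel acceptor beads; buffer 50 mM Tris pH 8.0, 300 mM NaCl, 1 mM TCEP; 1 h at 37 C in the dark.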
# USP2a block – qHTS Assay for Inhibitors of Ubiquitin-specific Protease USP2a Using CHOP2 as the Reporter. 0.01% of 330,000 active. Potency, µM (titrated, usually from 38.3 µM), for the others: top-dose activity change, negative = inhibition, actives largely listed as inhibitors. USP2 core, Ub-CHOP2 coupled fluorogenic reporter, 485/531. AID 463254, 2010. Ubiquitin carboxyl-terminal hydrolase 2 (Homo sapiens), O75604;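 further: potency means the concentration at half of the fitted maximal effect; plate controls were DMSO wells for no effect and full inhibition by NEM control for full effect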
#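 USP2 core (10nM final) preincubated 30min RT with compound in 20mM Tris-HCl pH 8.0, 2mM CaCl2, 2mM beta-mercaptoethanol, 0.05% CHAPS; 25nM Ub-CHOP2 plus 25nM reporter substrate added, fluorescence (Ex485/Em531) read after 60min.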
# RGS4 inhibitor – Inhibitors of Regulator of G Protein Signaling (RGS) 4: qHTS; Regulator of G-protein signaling 4 (Homo sapiens), P49798; 0.039% of 390,000 active; AID 504845, 2011; Transcreener GDP fluorescence polarization, RGS4-accelerated GTP hydrolysis; Potency, µM (titrated, usually from 114 µM), for the others: at the highest dose activity change, negative = inhibition, usual class: inhibitors; further: potency means the concentration at half of the fitted maximal effect; nearly all actives have a fitted effect of over 75% in size
# Target sequence (P49798 whole entry, looked up): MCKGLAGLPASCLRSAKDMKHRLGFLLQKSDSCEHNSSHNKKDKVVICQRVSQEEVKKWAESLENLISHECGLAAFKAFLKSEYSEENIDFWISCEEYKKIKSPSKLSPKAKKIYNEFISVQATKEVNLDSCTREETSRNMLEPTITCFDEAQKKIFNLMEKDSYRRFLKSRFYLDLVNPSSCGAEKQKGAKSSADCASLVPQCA
#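 MLSMR compounds (23 nl, pin-transferred) preincubated 10 min at room temperature with a 500nM (2x) first reagent, then RGS4 at 900nM (2x) plus Transcreener GDP mix added; fluorescence polarization (620/688 nm) read before and after 90 min at 30 °C.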
# CtBP-E1A blk – qHTS Assay for Inhibitors of the CtBP/E1A Interaction. CtBP / adenovirus E1A interaction (AlphaScreen). AlphaScreen GST-E1A/His-CtBP binding, 1536-well; active compounds read low. activity change, % (concentration not given with the values). 0.49% of 340,000 active. AID 651724, 2012; in the data active means activity change below about -65%; inconclusive means mostly about -30% to -63%
#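 Homogeneous bead-based format: GST-tagged E1A captured on glutathione donor beads, His-tagged CtBP on nickel acceptor beads; compounds precede bead addition by 2 h at 37 °C.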
# Numbers without * were called inactive; u = inconclusive; x = no result given; ! = not active in a repeat; [ ] = remark or other dose. Hits are enriched below; roughly 0.72% of the tested compounds scored in any of these assays. Unless noted, the call rests on the fitted dose curve; in most records, active means well fitted curve in the direction sought with a large enough effect; inconclusive means small, poorly fitted or top-dose-only effect, or another doubt; inactive means no such curve, though single readings can be large; an effect the other way counts as inactive or inconclusive. Unless noted, on the % scale 0 is the no-effect control and ±100 the full control effect.
SMILES,Eya2 inh,PI4K2A inh,Six1-Eya2 blk,USP2a block,RGS4 inhibitor,CtBP-E1A blk
O=C(O)c1cccc(Nc2nc(-c3cc4ccccc4oc3=O)cs2)c1,-1%,0,-78*,-1%,-24%,-79*
O=C(CCCc1nc(-c2ccco2)no1)Nc1ccccc1[N+](=O)[O-],x,-2,x,x,12%,x
Cc1c(CCC(=O)O)c(=O)oc2cc3occ(-c4ccc(Cl)cc4)c3cc12,-5%,-3,u,2%,-26%,-71*
c1ccc(-c2ccc(SCc3cccnc3)nn2)nc1,5%,-9,-91*,0%,5%,-89*
COc1ccc2oc(=O)cc(CN3CCN(c4ccccc4F)CC3)c2c1,x,2,x,x,8%,x
CC(=O)C1=C(C)OC2(O)c3ccccc3C(=O)C12O (stereo unspecified),-6%,-54*,-2,-10%,-18%,x
CCOC(=O)c1[nH]cnc1N=Nc1c(O)ccc2ccccc12,-1%,-5,-82*,6%,-11%,-70*
Cc1cc(Cl)ccc1NC(=O)CN1C(=O)C(=O)c2ccccc21,x,12,x,x,-17%,x
CN1CCc2c(sc3nc(SCC(=O)N4CCOCC4)n(-c4ccc(Cl)cc4)c(=O)c23)C1,8%,-5,-14,0%,-7%[56.9 µM],-80*
O=C(NCc1ccc(C(=O)NCC2CCCO2)cc1)c1cccc(Br)c1 (stereo unspecified),x,2,x,x,x,x
CC1=C(C(=O)OC2CCCCCC2)C(c2ccc(Cl)cc2Cl)CC(=O)N1 (stereo unspecified),x,-2,x,x,3%,x
O=C(O)c1cccc(N2C(=O)c3cccc4cccc(c34)C2=O)c1,-1%,4,5,3%,23%,-19
CCc1ccc(S(=O)(=O)Nc2cccc(-c3ccc(N4CCCCC4)nn3)c2)s1,x,-22,x,x,8%,x
C=CCn1nc([N+](=O)[O-])nc1Sc1cccc2cccnc12,1%,-7,-94*,0%,-31%,-95*
CCn1ccnc1CNCc1cn(-c2cc(C)ccc2C)nc1-c1ccccc1,-13%,4,-82*,-5%,-10%,x
Cc1ccc(OCCSc2nc3ccccc3n2CCC(=O)O)cc1C,x,1,x,x,-6%,x
CC(N)c1csc(Nc2cc(Oc3ccccc3)ncn2)n1 (stereo unspecified),x,4,u,x,x,-68*
O=S(=O)(Nc1cc(Sc2cccc3cccnc23)c(O)c2ccccc12)c1ccc(F)cc1,1%,2,-94*,-8%,u,-92*
CCCCC(C(=O)O)C(C)CC(=O)Nc1ccn(-c2ccccc2)n1 (stereo unspecified),-12%,0,5,-5%,-23%,7
COc1cc(C=C2C(=O)C=CC2=O)ccc1O,x,-56*,-74*,x,x,7
NC(c1csc(Nc2ccccn2)n1)C1CCCCC1 (stereo unspecified),x,2,u,x,x,-80*
COc1cc(OC)cc(C(=O)NNC(=O)c2ccccn2)c1,-1%,-18,-92*,3%,34%,-90*
COc1ccc([N+](=O)[O-])cc1/C=N/NC(=O)CNC(=O)C(c1ccccc1)c1ccccc1,-1%,-6,-16,6%,-28%,-11
Cc1[nH]n(-c2ccccc2)c(=O)c1N=Nc1ccccc1O,2%,-2,-87*,8%,-1%,-81*
COc1ccc(Br)cc1CNc1ccc(O)cc1,-17%,-50*,u,-1%,u,u
SMILES,Eya2 inh,PI4K2A inh,Six1-Eya2 blk,USP2a block,RGS4 inhibitor,CtBP-E1A blk
O=c1cc(CSc2ccc(Cl)cc2)nc(-c2ccccn2)[nH]1,-11%,u,-93*,-1%,-35%,x
CC(=O)Nc1ccc(NC2=CC(=O)c3ccccc3C2=O)cc1,7%,-12,-4,0%,-9%,-6
COc1ccc(Cn2c(C(=O)O)c(CNCC(C)c3ccccc3)c3ccc(OC)cc32)cc1 (stereo unspecified),x,2,x,x,-12%,x
O=C(N/N=C/c1cc(Br)ccc1O)c1ccncc1,1%,-2,-93*,1%,1%,-94*
CC(=O)NC(c1ccc(Cl)cc1)c1ccc2cccnc2c1O (stereo unspecified),x,8,u,x,13%,x
O=C1Cc2ccccc2C(=O)N1,x,-56*,22,x,x,u
O=C(N/N=C/c1ccccc1O)c1cc[n+]([O-])cc1,4%,-2,-78*,-1%,32%,-94*
O=C(CSc1nccc(=O)[nH]1)c1ccccc1Br,17%,-16,-70*,0%,-1%,-68*
Cc1c(C(=O)N2CCOCC2)c(S(=O)(=O)Nc2ccc(C(C)C)cc2)c(C)n1C,5%,4,3,1%,8%[11.4 µM],2
O=C(COc1cccc(F)c1)Nc1nc(-c2ccccn2)cs1,x,-7,-77*,x,x,u
COc1ccc(/C=N/NC(=O)c2ccncc2)cc1[N+](=O)[O-],-12%,3,-2,-2%,21%[11.4 µM],-8
COc1ccc(F)cc1S(=O)(=O)n1nnc2ccccc21,8%,-20,-68*,1%,-1%,u
CCOC1=C(C#N)CC2(CC1)c1ccccc1-c1ccccc12,x,4,2,x,6%,11
CCOc1ccc(C(c2c(C)[nH]n(-c3ccccc3)c2=O)c2c(C)[nH]n(-c3ccccc3)c2=O)cc1OC,x,-58*,x,x,-28%,x
CN(/N=C/c1ccncc1)C1=NS(=O)(=O)c2ccccc21,19%,13,-88*,2%,-10%,-86*
O=C(N/N=C\c1c(O)ccc2ccccc12)c1cncc(Br)c1,u,5,u,u,-13%[56.9 µM],u
